# Screening data from PubChem BioAssay.
# PolyA inh – polyadenylation inhibitors in yeast reporter cells, primary screen, luminescence, S. cerevisiae. S. cerevisiae SKY197-pL101 polyadenylation reporter, beta-gal luminescence; efflux-impaired pdr1/pdr3 knockout yeast; score 100 = 6 SD above DMSO. activity score, % at 12 µM. 300,000 tested, 0.02% active. AID 1875, 2009;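 active means lowest replicate activity score at least 50, where 100 means six control SD above control mean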;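 further: yeast exposed to compound for 9 h at 30 °C; higher score means more reporter readthrough which indicates perturbed polyadenylation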
# NLRP3 yeast inh – NALP3 inflammasome inhibitors in reconstituted yeast, primary screen, luminescence, uHTS; Yeast reconstituted NLRP3/ASC/caspase-1, beta-gal luminescence, 24 h; inhibition, % at 10 µM; 330,000 tested, 0.39% active; AID 2825, 2010;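 active means inhibition of 50% or more; inactive means inhibition below 50%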;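 further: plate controls were induced DMSO wells for no effect and uninduced yeast grown without galactose for full effect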
# dFosB act – activators of delta FosB homodimer, primary screen, biochemical, fluorescence polarization, TAMRA-CDK5 oligo, single point; Protein FosB (Mus musculus), P13346; purified delta FosB; percent of positive-control signal above neutral wells; activation, % at 25 µM; 340,000 tested, 0.99% active; AID 493131, 2011;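 active means mean activation above about 17%, with every replicate also reaching it, limit read from the data, passing the limit was not always enough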
# Target sequence (P13346 whole entry, looked up): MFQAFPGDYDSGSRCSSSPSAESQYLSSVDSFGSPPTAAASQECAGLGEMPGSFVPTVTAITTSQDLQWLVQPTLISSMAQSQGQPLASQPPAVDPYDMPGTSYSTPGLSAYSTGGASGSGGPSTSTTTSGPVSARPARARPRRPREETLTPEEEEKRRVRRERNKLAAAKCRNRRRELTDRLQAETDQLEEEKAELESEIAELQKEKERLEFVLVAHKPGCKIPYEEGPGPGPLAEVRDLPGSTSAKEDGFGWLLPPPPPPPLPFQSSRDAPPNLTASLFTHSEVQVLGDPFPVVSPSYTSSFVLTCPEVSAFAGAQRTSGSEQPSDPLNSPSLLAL
# NALP1 inh – NALP1 inflammasome inhibitors in reconstituted yeast, colorimetric, S. cerevisiae, triplicate retest | S. cerevisiae NALP1/ASC/caspase-1 growth, X-gal OD620, 72 h | inhibition, % at 10 µM | 280,000 tested, 0.61% active | AID 2071, 2009; in the data active means inhibition mostly above about 24%, no sharp cut-off; inactive means mostly below about 32%
# ZTA counter – counter-screen for EBNA-1 inhibitors: inhibitors of Epstein-Barr virus ZTA. P03206. ZTA-DNA binding, fluorescence polarization. inhibition, % at 11 µM. 320,000 tested, 0.15% active; in the data active means inhibition above about 33%
# Target sequence (P03206 whole entry, looked up): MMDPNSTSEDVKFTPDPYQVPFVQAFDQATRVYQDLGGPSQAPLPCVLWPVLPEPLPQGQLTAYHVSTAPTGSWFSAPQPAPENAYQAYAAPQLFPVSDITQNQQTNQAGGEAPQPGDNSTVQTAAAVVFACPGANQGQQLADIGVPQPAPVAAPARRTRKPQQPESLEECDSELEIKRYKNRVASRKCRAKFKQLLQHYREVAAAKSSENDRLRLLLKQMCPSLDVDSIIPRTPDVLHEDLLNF
# EBNA-1 inhibitor – EBNA-1 DNA-binding inhibitors, primary screen, biochemical, fluorescence polarization. inhibition, % at 14.8 µM. 300,000 tested, 0.34% active; in the data active means inhibition above about 28%
# * = called active by the depositor; u = inconclusive; x = no result shown. Sampled rows, rich in hits. Any-hit rate of the full collection: about 2.2%.
SMILES,PolyA inh,NLRP3 yeast inh,dFosB act,NALP1 inh,ZTA counter,EBNA-1 inhibitor
Cc1cc(O)c(C=O)c2c1C(=O)Oc1c(CO)c(O)c3c(c1O2)C(O)OC3=O (centres undefined),x,3,-16,-18,97*,23
Cc1cccc(C)c1NC(=O)CNC(=O)C(C)N(C)CC(=O)Nc1ccc(F)cc1 (centres undefined),x,12,-1,x,x,x
Cc1ccc(S(=O)(=O)c2c(COC(=O)c3ccccc3Cl)c(-c3ccccc3)nn2C)cc1,-6,0,3,42*,0,-2
COc1cc(C(=O)NCC2(N(C)C)CCCCC2)ccc1OCc1ccccc1,-1,15,-10,0,5,-8
Cc1ccc(-c2nnn(CC(=O)N(CC3CCCO3)C(C(=O)NC3CCCCC3)c3ccc(F)cc3)n2)o1 (centres undefined),-7,2,25*,-14,-12,13
CCCC(C)c1nnc(NC(=O)C2CCCO2)s1 (centres undefined),19,24,-4,33*,-8,-2
CCC1CCCCN1CCCNC(=O)CNC(=O)c1nn(-c2ccc(OC)c(Cl)c2)c(=O)c2ccccc12 (centres undefined),3,15,-17,-16,-22,0
O=C(NCc1cccs1)C(=O)NCC1OCCCN1S(=O)(=O)c1cc(F)ccc1F (centres undefined),-7,-12,-4,2,-7,-7
COc1ccc(/C=C2\SC(=S)N(CC(=O)NC3C=CS(=O)(=O)C3)C2=O)cc1 (centres undefined),-4,11,85*,7,-1,-7
COc1cc(CNc2ccc(N3CCCC3)cc2)ccc1OCc1ccccc1,x,x,-4,37,76*,74*
O=C1CCC(C(=O)N2CCC(CO)CC2)CN1Cc1ccc(Cl)cc1 (centres undefined),27,6,2,2,4,-2
CCN1/C(=C/C=C/C=C/c2sc3ccccc3[n+]2CC)Sc2ccccc21,-8,19,x,133*,x,x
COc1ccc(C(=O)Nc2nc3ccc(OC)cc3s2)cc1,29,26,-13,-5,x,x
CSc1ccccc1NC(=O)CN(C)C(=O)C1CCN(C(=O)Nc2ccccc2)CC1,2,12,-7,x,-11,-11
COc1cc(/C=N/NC(N)=S)ccc1OCC(=O)Nc1ccc(C)cc1,17,9,2,39,34*,47*
COc1ccccc1CNC(=O)COC(=O)c1cccc(-n2cnnn2)c1,x,0,-3,x,-26,x
COc1cccc(CNC(=O)COC(=O)c2nc(Cl)c(Cl)c(Cl)c2Cl)c1,x,-10,-6,x,-8,x
Cc1c(C(=O)OCCOc2ccccc2)[nH]c2c1C(=O)CCC2,12,7,-16,37,-9,4
COc1cccc(/C=C2/SC(=S)N(CC(=O)NNC(=O)c3ccccc3O)C2=O)c1,4,17,21*,9,-2,8
CCCNC(=O)c1ccc2c(=O)c(O)c(-c3ccc(C)cc3)[nH]c2c1,7,16,-2,4,6,7
CCC/C(O)=C1\C(=O)CCCC1=NCCc1c(C)[nH]c2ccc(C)cc12,5,-20,-3,x,-9,-7
O=C(CCN1C(=O)/C(=C/c2ccccc2Cl)SC1=S)NNC(=O)c1ccccc1O,0,-2,37*,-7,9,-7
Cc1nonc1NC(=O)CSc1nnc(-c2ccoc2C)n1-c1cccc(Cl)c1,2,1,-9,44*,-3,-6
Cc1sc2ncnc(Sc3nnnn3-c3ccccc3)c2c1C,-54,38,-1,18,-5,-8
CC(=O)c1ccc2c(c1)C1C=CCC1C(C(=O)O)N2 (centres undefined),x,12,-19,-14,x,x
SMILES,PolyA inh,NLRP3 yeast inh,dFosB act,NALP1 inh,ZTA counter,EBNA-1 inhibitor
Cc1cccc(OCCC(=O)NNC(=O)Cn2nc(C)cc2C)c1,x,14,2,x,x,x
NS(=O)(=O)c1cccc(NC(=O)/C=C/c2cccs2)c1,1,1,1,6,4,6
CC1=C(C(=O)OCCBr)C(c2cccc3ccccc23)NC(=O)N1 (centres undefined),-15,12,-6,11,13,5
CCOc1ccc(Nc2nc3cc(S(=O)(=O)CC)ccc3o2)cc1,21,-89,-11,9,-6,-9
OCC1CCCN(Cc2ccc(-c3ccccc3)cc2)C1 (centres undefined),-39,21,-1,34*,-10,12
CC1CCN(Cc2c(C(=O)N/N=C/c3cc(Cl)ccc3O)nnn2-c2nonc2N)CC1,29,35,162*,6,7,-5
CC1CCC(NS(=O)(=O)c2ccc(Cl)s2)CC1 (centres undefined),x,44,-4,x,x,x
Cc1ccc(C2=N/C(=C\N3CCCCC3)C(=O)O2)cc1,4,30,-11,38*,4,11
NC(=O)c1ccc(NC(=O)CCN=C2NS(=O)(=O)c3ccccc32)cc1,-6,-1,-12,x,-12,-1
CC(C)Cc1nnc(NS(=O)(=O)Cc2ccccc2)s1,-4,13,-4,44*,-9,-14
O=C(/C=C/c1cccs1)Nc1nccs1,-11,30,1,6,12,-5
N#Cc1c(NCCN)nc(NCc2ccccc2)c2c1CCN(Cc1ccccc1)C2,x,x,24*,14,x,x
COc1ccc(NS(=O)(=O)c2cccc(C(=O)NNC(=O)c3cc(S(N)(=O)=O)ccc3OC)c2)cc1,u,13,-10,x,-6,-7
Cc1ccc(Oc2ncnc(N)c2[N+](=O)[O-])cc1C,14,29,1,-9,-11,4
Cc1n[nH]c(=O)c2c(NC(=O)CSc3ccc(Br)cc3)oc(C)c12,10,18,1,x,-10,-12
O=C(NCc1ccco1)c1ccc(Oc2ccccc2)cc1,15,35,0,40*,-6,-1
O=C(O)C1CC=CCC1C(=O)N1CCN(c2nc(-c3ccccc3Cl)c3cc(Br)ccc3n2)CC1 (centres undefined),x,17,-26,27*,21,10
CC(Cc1ccccc1)NC(=O)c1cc([N+](=O)[O-])ccc1Cl (centres undefined),0,17,13,36*,0,2
Clc1nc2ccccc2cc1/C=N/Nc1nc2ccccc2[nH]1,5,26,18*,x,-10,6
Cc1nc(NC(=O)c2ccc(Br)o2)ccc1Br,-5,2,1,10,x,x
CNC(=O)[C@H]1O[C@@H](n2cnc3c(NCc4cccc(I)c4)ncnc32)[C@H](O)[C@@H]1O,x,3,-7,x,-2,-10
Cc1cc(Br)c2[nH]cc(CCNC(=O)c3ccco3)c2c1,-21,38,-4,41*,-9,-4
O=C(CCN1C(=O)/C(=C\c2ccc(F)cc2)SC1=S)Nc1ccc(O)cc1,0,15,32*,24,-12,17
CN(C)c1ccc(/C=C/c2ccc3c4ccccc4ccc3[n+]2-c2ccccc2)cc1,x,x,112*,-24,x,x
